Assay results published in PubChem BioAssay.
The source made the active and inactive calls.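 How the source made its calls, unless noted: active means fluorescence slope after compound addition differing from the mean of all screened samples at 99.7% confidence, in either direction; inactive means the rest.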

How the values were obtained:
[1] = inhibitors of TNFa-induced NFkB p65 translocation, primary screen, imaging, HUVEC, MLSMR starter and 10KST1 sets (AID 438;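 active means inhibition above 20% together with a positive visual image hit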;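 further: compound added about 3h40 before a 20 min TNFalpha stimulation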;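 on inhibition: signal is the nuclear over cytoplasmic p65 intensity ratio per well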); conditions: HUVEC TNFa-induced p65 nuclear translocation; cell count: measured here: nuclei count (cytotoxicity indicator), at 2.08 µM; inhibition: at 2 µM, stronger effect = higher value, 0% TNFa-plus-vehicle, 100% no-TNFa wells
[2] = inhibitors of mutant huntingtin aggregation, primary screen, imaging, exon1htt(103Q)mCFP cells, high-content imaging (AID 483;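 active means visual image review flags a hit and inhibition of aggregation exceeds 20%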;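 further: compound exposure lasted 3 days before fixation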;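 on nuclei count: percent of the per-plate median nuclei count of sample wells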); conditions: exon1htt(103Q)mCFP cell line, aggregate imaging, at 2 µM; inhibition of aggregation: stronger effect = higher value; nuclei count: measured here: cell count, toxicity
[3] = inhibitors of E-selectin induction by TNFa, primary screen, imaging, HUVEC, immunofluorescence, MLSMR starter and 10KST1 sets (AID 487;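 active means visually confirmed hit in the image check and inhibition above 20%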;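 on inhibition: signal is fraction of cell area covered by stained E-selectin grains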;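 on nuclei count: 100% = median nuclei count of all wells on the same plate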); conditions: HUVEC TNFalpha-induced E-selectin immunofluorescence imaging, at 2 µM; inhibition: stronger effect = higher value; nuclei count: measured here: cell number, toxicity
[4] = molecular target: Voltage-gated potassium channel subunit beta-2 (Rattus norvegicus) (UniProt P62483); assay: KvBeta enzyme negative modulators, primary screen, biochemical, NADPH fluorescence (AID 622;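 active means fluorescence slope higher than the sample average by over 3 SD, cut at about -0.22 in these data, passing the limit was not always enough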;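 further: slope of raw intensity against log time taken from 70 to 1610 s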); conditions: recombinant KvBeta, 4-cyanobenzaldehyde reduction, at 10 µM, stronger effect = higher value
Chain of Voltage-gated potassium channel subunit beta-2 (Rattus norvegicus) (P62483 whole entry, looked up): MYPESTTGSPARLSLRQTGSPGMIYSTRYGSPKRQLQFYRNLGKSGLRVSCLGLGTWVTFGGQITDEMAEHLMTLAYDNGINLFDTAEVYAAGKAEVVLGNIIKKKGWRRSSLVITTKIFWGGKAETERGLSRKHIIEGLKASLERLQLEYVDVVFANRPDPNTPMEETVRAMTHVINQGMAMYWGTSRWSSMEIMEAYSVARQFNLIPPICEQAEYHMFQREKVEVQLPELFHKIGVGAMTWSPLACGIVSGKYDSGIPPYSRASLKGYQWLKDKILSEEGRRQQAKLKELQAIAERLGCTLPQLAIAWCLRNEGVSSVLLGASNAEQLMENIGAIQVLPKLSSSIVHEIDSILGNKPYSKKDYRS

[5] = molecular target: Voltage-gated potassium channel subunit beta-2 (Rattus norvegicus) (UniProt P62483); assay: KvBeta positive modulators, primary screen, biochemical, NADPH fluorescence (AID 623;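 active means NADPH fluorescence slope more negative than the mean of all samples by about 3 SD, 99.7% confidence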;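 further: fluorescence intensity change per second fitted from 20 to 320 s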); conditions: Recombinant KvBeta, NADPH fluorescence decrease slope, 10 min; at 10 µM; stronger effect = lower value
[6] = molecular target: Alpha-2C adrenergic receptor (Homo sapiens) (UniProt P18825); assay: modulators of alpha2C/GIRK thallium flux, primary screen, cell-based, HEK293 alpha2C/GIRK1/2 (AID 624); conditions: thallium flux BTC fluorescence, at 10 µM, actives lie on both sides;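 further: slope of fluorescence ratio to pre-addition baseline per second over 15 to 24 s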
Chain of Alpha-2C adrenergic receptor (Homo sapiens) (P18825 whole entry, looked up): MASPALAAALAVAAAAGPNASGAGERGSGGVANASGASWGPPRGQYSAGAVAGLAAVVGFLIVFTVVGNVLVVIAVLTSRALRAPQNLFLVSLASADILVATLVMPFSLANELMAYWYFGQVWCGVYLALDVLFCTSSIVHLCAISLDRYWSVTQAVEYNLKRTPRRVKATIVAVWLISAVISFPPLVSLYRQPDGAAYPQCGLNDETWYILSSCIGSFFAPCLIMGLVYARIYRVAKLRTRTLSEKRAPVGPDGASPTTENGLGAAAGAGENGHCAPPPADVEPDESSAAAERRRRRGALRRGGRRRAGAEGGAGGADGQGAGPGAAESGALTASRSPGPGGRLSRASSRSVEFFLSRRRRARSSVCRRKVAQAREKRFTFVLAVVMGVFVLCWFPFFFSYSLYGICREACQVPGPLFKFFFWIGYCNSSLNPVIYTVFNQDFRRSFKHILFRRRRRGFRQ

[7] = inhibitors of Sendai virus-induced IRF3 signaling, primary screen, TLR/RLR signaling modifier project, cell-based, Sendai virus stimulus, luciferase, 10K MLSCN set (AID 602276;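 active means inhibition at or above 50% at 10 µM; inactive means inhibition below 50%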;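 further: firefly luciferase from ISG56 promoter only with Renilla not read in this screen; 0% = Sendai virus plus DMSO and 100% = medium plus DMSO without virus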); conditions: HEK293 RL24 IRF3 luciferase reporter, at 10 µM, stronger effect = higher value
[8] = inhibitors of poly I:C-induced TLR3 signaling, primary screen, cell-based, poly I:C stimulus, luciferase, 10K MLSCN set (AID 602277;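 active means inhibition of the reporter signal at or above 50%; inactive means inhibition below 50%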); conditions: HEK293-TLR3 RL24 IRF3 luciferase reporter, at 10 µM, stronger effect = higher value

Row | Compound | cell count [1] | inhibition [1] | inhibition of aggregation [2] | nuclei count [2] [%] | inhibition [3] | nuclei count [3] [%] | fluorescence slope [4] | NADPH fluorescence slope [5] | slope [6] | inhibition [7] | inhibition [8]
1 | CC1(C)CC(=O)C(CC2=C(O)CC(C)(C)CC2=O)=C(O)C1 | 628 | -6.7% (inactive) | 15.8% (inactive) | 90.9 | -24.2% (inactive) | 112 | -0.386 (inactive) | -1.3e-05 (inactive) | 0.00397 (inactive) | 7.41% (inactive) | 23.2% (inactive)
2 | O=C(c1cc(C2CC2)on1)N1CCN(C(c2ccccc2)c2ccccc2)CC1 | 731 | -3.5% (inactive) | 25% (inactive) | 82 | -61% (inactive) | 89.3 | -0.573 (inactive) | -7.4e-06 (inactive) | 0.00569 (inactive) | 7.04% (inactive) | 35.9% (inactive)
3 | CC1(C)C(=O)Nc2ccccc2N1C(=O)COC(=O)Cn1cnc2ccccc2c1=O | 465 | 2.5% (inactive) | -1.8% (inactive) | 107 | -67.7% (inactive) | 116 | -0.364 (inactive) | -1.3e-05 (inactive) | 0.00422 (inactive) | 7.38% (inactive) | 20.1% (inactive)
4 | O=C(NCCCN1CCOCC1)c1cc(-c2ccc(O)cc2)on1 | 614 | -1.6% (inactive) | -5.2% (inactive) | 92.4 | -46.9% (inactive) | 114 | -0.565 (inactive) | -3.8e-05 (inactive) | 0.00654 (inactive) | 2.55% (inactive) | -5.13% (inactive)
5 | O=C(CSc1nnc(-c2ccccc2F)o1)OCc1ccccc1 | 323 | 8.7% (inactive) | -1.8% (inactive) | 89.1 | -69.6% (inactive) | 99.9 | -0.428 (inactive) | 1.9e-05 (inactive) | 0.00527 (inactive) | 4.91% (inactive) | 34.1% (inactive)
6 | O=C(c1ccc(-c2ccccc2)cc1)N1CCC(C(=O)N2CCCC2)CC1 | 237 | -4.7% (inactive) | 0.5% (inactive) | 91.7 | -17.6% (inactive) | 101 | -0.388 (inactive) | -5.3e-05 (inactive) | 0.00472 (inactive) | 16% (inactive) | 8.25% (inactive)
7 | COc1ccc(C2C(C#N)=C(N)Oc3cc4c(cc32)OCO4)cc1 (stereo not drawn) | 496 | 3.5% (inactive) | 4.7% (inactive) | 105 | -103% (inactive) | 110 | -0.401 (inactive) | -5.6e-05 (inactive) | 0.00586 (inactive) | -6.84% (inactive) | 59.4% (active)
8 | CCc1ccccc1OCCCCN1CCCC1 | 454 | -4.1% (inactive) | 10.6% (inactive) | 89.5 | -88.7% (inactive) | 75.1 | -0.518 (inactive) | -4.4e-05 (inactive) | 0.00548 (inactive) | -4.55% (inactive) | -12.9% (inactive)
9 | COc1ccccc1N1CCN(C(=O)c2cc(C3CC3)on2)CC1 | 626 | -8.7% (inactive) | -1.6% (inactive) | 85.4 | 1.1% (inactive) | 95.8 | -0.607 (inactive) | -3.3e-05 (inactive) | 0.00629 (inactive) | -5.11% (inactive) | 26.8% (inactive)
10 | CCCOC(=O)c1ccc(-c2c(C)noc2-c2ccc(OC)cc2O)o1 | 162 | -6.3% (inactive) | 1.9% (inactive) | 106 | 0.4% (inactive) | 87 | -0.495 (inactive) | -3.7e-05 (inactive) | 0.00302 (inactive) | 1.25% (inactive) | 2.32% (inactive)
11 | Cc1cc(C)nc(N2CCC(C(=O)NC3CCCCCC3)CC2)n1 | 502 | -11.2% (inactive) | 25.2% (inactive) | 93.6 | 19.9% (inactive) | 90.5 | -0.508 (inactive) | 6.6e-06 (inactive) | 0.00535 (inactive) | 16.4% (inactive) | 16.2% (inactive)
12 | O=c1c2ccccc2nc2n1CCN2 | 338 | 4.6% (inactive) | -10.3% (inactive) | 108 | -115% (inactive) | 131 | -0.573 (inactive) | 7.7e-06 (inactive) | 0.00443 (inactive) | 21.2% (inactive) | 20.6% (inactive)
13 | Cc1nnc(SCC(=O)N(C(C)C)C(C)C)nc1C | 430 | 7% (inactive) | -8.2% (inactive) | 101 | -106% (inactive) | 115 | -0.599 (inactive) | -3.9e-05 (inactive) | 0.00322 (inactive) | 6.7% (inactive) | 8.25% (inactive)
14 | CC(C)C[C@H](NC(=O)Nc1cccc(C(F)(F)F)c1)C(=O)O | 393 | -9.8% (inactive) | 9.1% (inactive) | 70.6 | -25.5% (inactive) | 97.8 | -0.493 (inactive) | 4.1e-05 (inactive) | 0.00499 (inactive) | -1.3% (inactive) | 6.75% (inactive)
15 | Cc1nc2ccc(S(=O)(=O)NC(C(=O)N3CCCC3)C(C)C)cc2s1 (stereo not drawn) | 677 | 1.8% (inactive) | -21.4% (inactive) | 111 | -33% (inactive) | 110 | -0.613 (inactive) | 1.2e-05 (inactive) | 0.00717 (inactive) | 12.9% (inactive) | 13.8% (inactive)
16 | CC(=O)Nc1ccc(OC(=O)c2cccs2)cc1 | 716 | 10.2% (inactive) | -5% (inactive) | 107 | 27.9% (inactive) | 94.2 | -0.473 (inactive) | 5.9e-06 (inactive) | 0.00674 (inactive) | 8.66% (inactive) | 20% (inactive)
17 | Cc1csc(SCc2nc3sc4c(c3c(=O)[nH]2)CCC4)n1 | 562 | 1.9% (inactive) | 0.1% (inactive) | 116 | -229% (inactive) | 171 | -0.553 (inactive) | -1.4e-05 (inactive) | 0.00536 (inactive) | 13% (inactive) | 1.21% (inactive)
18 | CC1CCCCC1NC(=O)C1CCN(C(=O)NC2CCCCC2)CC1 (stereo not drawn) | 172 | -4.9% (inactive) | 20.6% (inactive) | 71.9 | 2.1% (inactive) | 79.8 | -0.448 (inactive) | -4.6e-05 (inactive) | 0.00366 (inactive) | 13.5% (inactive) | 28.2% (inactive)
19 | Cc1cc(C(=O)NCCCN2CCOCC2)n(-c2ccccc2)n1 | 624 | 3.3% (inactive) | -11.9% (inactive) | 92.5 | -29.6% (inactive) | 115 | -0.519 (inactive) | -2.1e-05 (inactive) | 0.00682 (inactive) | 9.1% (inactive) | 24.9% (inactive)
20 | COc1ccc(C(CNC(=O)c2cc(C)oc2C)N2CCOCC2)cc1 (stereo not drawn) | 711 | -0.8% (inactive) | -5.3% (inactive) | 103 | -140% (inactive) | 145 | -0.609 (inactive) | -9.2e-06 (inactive) | 0.00615 (inactive) | 11.1% (inactive) | 15.8% (inactive)
21 | COc1ccccc1NC(=O)Cn1nnc(-c2ccccc2NC(=O)c2ccco2)n1 | 317 | 6.2% (inactive) | -19% (inactive) | 86.5 | -29.7% (inactive) | 117 | -0.408 (inactive) | -1.3e-05 (inactive) | 0.00705 (inactive) | 16.8% (inactive) | 37.7% (inactive)
22 | Cn1c(=O)c(=O)n(C)c2cc(S(=O)(=O)Nc3ccc4c(c3)OCCO4)ccc21 | 354 | -1.2% (inactive) | -18.4% (inactive) | 106 | -21.4% (inactive) | 108 | -0.421 (inactive) | -5.4e-05 (inactive) | 0.00519 (inactive) | 45.1% (inactive) | 35.8% (inactive)
23 | O=C1C(Cl)=C(N2CCOCC2)C(=O)N1CCc1ccccc1 | 373 | 2.8% (inactive) | -26.1% (inactive) | 97.1 | -20.9% (inactive) | 94.6 | -0.356 (inactive) | -8.5e-06 (inactive) | 0.0076 (inactive) | -18.6% (inactive) | -16.7% (inactive)
24 | CCCCOC(=O)Cn1c(=O)oc2ccc(C)cc21 | 741 | -5.8% (inactive) | 3.3% (inactive) | 38 | -96.5% (inactive) | 109 | -0.589 (inactive) | -4.7e-05 (inactive) | 0.00659 (inactive) | -5.21% (inactive) | 7.21% (inactive)
25 | COC(=O)c1ccccc1NS(=O)(=O)c1ccc(F)cc1 | 609 | 2.4% (inactive) | -3% (inactive) | 99.4 | -22.1% (inactive) | 114 | -0.523 (inactive) | -3.8e-05 (inactive) | 0.00602 (inactive) | 9.83% (inactive) | 17.7% (inactive)
26 | COc1ccccc1Cn1nnc2c(=O)[nH]c(C3CCN(C(=O)c4ccccc4Cl)CC3)nc21 | 324 | 3.2% (inactive) | 1.4% (inactive) | 109 | -5.4% (inactive) | 98 | -0.624 (inactive) | -1.1e-05 (inactive) | 0.00545 (inactive) | 18.5% (inactive) | 40.2% (inactive)
27 | O=C(NCCN1C(=O)C2C3C=CC(C3)C2C1=O)N1CCOCC1 (stereo not drawn) | 549 | -4.5% (inactive) | 7.2% (inactive) | 52.3 | -8.6% (inactive) | 69.7 | -0.586 (inactive) | -1e-05 (inactive) | 0.00653 (inactive) | 3.84% (inactive) | 27.8% (inactive)
28 | Cc1cccc(C2CC(c3ccccc3)Nc3nc(N)nn32)c1 (stereo not drawn) | 626 | -3.4% (inactive) | 7.7% (inactive) | 114 | -47.9% (inactive) | 120 | -0.517 (inactive) | -5.7e-06 (inactive) | 0.00697 (inactive) | 9.21% (inactive) | 18.7% (inactive)
